# Assay results from PubChem BioAssay.
# Calls of active or inactive are those of the source.
# Experiments:
# [1] = test system: PRMT1 (protein arginine N-methyltransferase 1); assay: PRMT1 binders on small-molecule microarrays, primary screen, biochemical, small-molecule microarray, 635 nm fluorescence (AID 1088); details: small-molecule microarray binding, higher = more signal;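 also: binding of Prmt1 protein to compounds spotted on small-molecule microarray slides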
# [2] = yeast growth modulation, basal conditions, primary screen, YJM789 clinical isolate, OD600, 24 h (AID 1089);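 also: growth of clinical yeast isolate S. cerevisiae YJM 789 seeded 1000 cells per well; test concentration not given here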; details: S. cerevisiae YJM789 growth, higher = more signal, called active from +8 up or from −8 down
# [3] = fission yeast growth modulation, primary screen, strain 972, OD600, 24 h, no modulator (AID 1090);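 also: basal condition with compound alone and no growth modifier present; test concentration not given here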; details: S. pombe 972 growth, higher = more signal, called active from +8 up or from −8 down
# [4] = S. cerevisiae growth modulation with rapamycin, primary screen, strain BY4716, OD600, 96 h (AID 1091); details: higher = more signal, called active from +8 up or from −8 down; also: test concentration not given here
# [5] = biological target: Torsin-1A-interacting protein 2 (Homo sapiens) (UniProt Q8NFQ8); assay: LULL1 binders on small-molecule microarray, primary screen, cell lysate, human LULL1 lysate, 635/667 nm fluorescence (AID 1092); details: hLULL1 lysate binding, 635 nm fluorescence, higher = more signal;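 also: probe is lysate of COS7 cells overexpressing human LULL1; score merges per-feature 667 nm fluorescence with signal-to-noise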
# Torsin-1A-interacting protein 2 (Homo sapiens), sequence (Q8NFQ8 whole entry, looked up): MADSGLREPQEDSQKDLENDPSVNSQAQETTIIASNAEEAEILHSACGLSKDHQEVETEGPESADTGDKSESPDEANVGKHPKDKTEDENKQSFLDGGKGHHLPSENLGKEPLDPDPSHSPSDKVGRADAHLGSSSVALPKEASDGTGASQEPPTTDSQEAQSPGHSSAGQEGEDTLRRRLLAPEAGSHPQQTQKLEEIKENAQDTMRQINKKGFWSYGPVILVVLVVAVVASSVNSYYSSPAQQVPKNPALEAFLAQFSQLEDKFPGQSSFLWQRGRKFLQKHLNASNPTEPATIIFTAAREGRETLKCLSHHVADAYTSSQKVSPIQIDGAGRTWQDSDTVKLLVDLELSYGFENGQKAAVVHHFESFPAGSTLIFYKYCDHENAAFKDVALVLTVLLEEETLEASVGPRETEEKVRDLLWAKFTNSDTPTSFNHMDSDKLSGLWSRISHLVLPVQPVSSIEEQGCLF
# [6] = E. coli growth modulation, two-sided OD650, primary screen, E. coli filamentation project, strain DRC41, 24 h (AID 1093); details: OD650, 24 h, higher = more signal, called active from +8 up or from −8 down;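 also: MC1000 strain lacking acrAB efflux and sulA so SOS filamentation is blocked; test concentration not given here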
# [7] = small-molecule microarray binders of probe aLefty2, primary screen, biochemical, biotinylated probe, 635/667 nm fluorescence (AID 1094); details: higher = more signal;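 also: score merges spot fluorescence near 667 nm with spot signal-to-noise ratio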
# [8] = test system: Noggin (protein binding on small-molecule microarray); assay: Noggin binders on small-molecule microarray, primary screen, biochemical, 635/667 nm fluorescence (AID 1095); details: 635 nm fluorescence, higher = more signal;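 also: score merges 667 nm feature fluorescence with signal to noise over triplicate slides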
# [9] = biological target: Neurogenic locus notch homolog protein 3 (Homo sapiens) (UniProt Q9UM47); assay: NOTCH3 binders on small-molecule microarray, primary screen, biochemical, 635/667 nm fluorescence (AID 1096); details: NOTCH3 binding, 635 nm fluorescence, higher = more signal
# Neurogenic locus notch homolog protein 3 (Homo sapiens), sequence (Q9UM47 whole entry, looked up): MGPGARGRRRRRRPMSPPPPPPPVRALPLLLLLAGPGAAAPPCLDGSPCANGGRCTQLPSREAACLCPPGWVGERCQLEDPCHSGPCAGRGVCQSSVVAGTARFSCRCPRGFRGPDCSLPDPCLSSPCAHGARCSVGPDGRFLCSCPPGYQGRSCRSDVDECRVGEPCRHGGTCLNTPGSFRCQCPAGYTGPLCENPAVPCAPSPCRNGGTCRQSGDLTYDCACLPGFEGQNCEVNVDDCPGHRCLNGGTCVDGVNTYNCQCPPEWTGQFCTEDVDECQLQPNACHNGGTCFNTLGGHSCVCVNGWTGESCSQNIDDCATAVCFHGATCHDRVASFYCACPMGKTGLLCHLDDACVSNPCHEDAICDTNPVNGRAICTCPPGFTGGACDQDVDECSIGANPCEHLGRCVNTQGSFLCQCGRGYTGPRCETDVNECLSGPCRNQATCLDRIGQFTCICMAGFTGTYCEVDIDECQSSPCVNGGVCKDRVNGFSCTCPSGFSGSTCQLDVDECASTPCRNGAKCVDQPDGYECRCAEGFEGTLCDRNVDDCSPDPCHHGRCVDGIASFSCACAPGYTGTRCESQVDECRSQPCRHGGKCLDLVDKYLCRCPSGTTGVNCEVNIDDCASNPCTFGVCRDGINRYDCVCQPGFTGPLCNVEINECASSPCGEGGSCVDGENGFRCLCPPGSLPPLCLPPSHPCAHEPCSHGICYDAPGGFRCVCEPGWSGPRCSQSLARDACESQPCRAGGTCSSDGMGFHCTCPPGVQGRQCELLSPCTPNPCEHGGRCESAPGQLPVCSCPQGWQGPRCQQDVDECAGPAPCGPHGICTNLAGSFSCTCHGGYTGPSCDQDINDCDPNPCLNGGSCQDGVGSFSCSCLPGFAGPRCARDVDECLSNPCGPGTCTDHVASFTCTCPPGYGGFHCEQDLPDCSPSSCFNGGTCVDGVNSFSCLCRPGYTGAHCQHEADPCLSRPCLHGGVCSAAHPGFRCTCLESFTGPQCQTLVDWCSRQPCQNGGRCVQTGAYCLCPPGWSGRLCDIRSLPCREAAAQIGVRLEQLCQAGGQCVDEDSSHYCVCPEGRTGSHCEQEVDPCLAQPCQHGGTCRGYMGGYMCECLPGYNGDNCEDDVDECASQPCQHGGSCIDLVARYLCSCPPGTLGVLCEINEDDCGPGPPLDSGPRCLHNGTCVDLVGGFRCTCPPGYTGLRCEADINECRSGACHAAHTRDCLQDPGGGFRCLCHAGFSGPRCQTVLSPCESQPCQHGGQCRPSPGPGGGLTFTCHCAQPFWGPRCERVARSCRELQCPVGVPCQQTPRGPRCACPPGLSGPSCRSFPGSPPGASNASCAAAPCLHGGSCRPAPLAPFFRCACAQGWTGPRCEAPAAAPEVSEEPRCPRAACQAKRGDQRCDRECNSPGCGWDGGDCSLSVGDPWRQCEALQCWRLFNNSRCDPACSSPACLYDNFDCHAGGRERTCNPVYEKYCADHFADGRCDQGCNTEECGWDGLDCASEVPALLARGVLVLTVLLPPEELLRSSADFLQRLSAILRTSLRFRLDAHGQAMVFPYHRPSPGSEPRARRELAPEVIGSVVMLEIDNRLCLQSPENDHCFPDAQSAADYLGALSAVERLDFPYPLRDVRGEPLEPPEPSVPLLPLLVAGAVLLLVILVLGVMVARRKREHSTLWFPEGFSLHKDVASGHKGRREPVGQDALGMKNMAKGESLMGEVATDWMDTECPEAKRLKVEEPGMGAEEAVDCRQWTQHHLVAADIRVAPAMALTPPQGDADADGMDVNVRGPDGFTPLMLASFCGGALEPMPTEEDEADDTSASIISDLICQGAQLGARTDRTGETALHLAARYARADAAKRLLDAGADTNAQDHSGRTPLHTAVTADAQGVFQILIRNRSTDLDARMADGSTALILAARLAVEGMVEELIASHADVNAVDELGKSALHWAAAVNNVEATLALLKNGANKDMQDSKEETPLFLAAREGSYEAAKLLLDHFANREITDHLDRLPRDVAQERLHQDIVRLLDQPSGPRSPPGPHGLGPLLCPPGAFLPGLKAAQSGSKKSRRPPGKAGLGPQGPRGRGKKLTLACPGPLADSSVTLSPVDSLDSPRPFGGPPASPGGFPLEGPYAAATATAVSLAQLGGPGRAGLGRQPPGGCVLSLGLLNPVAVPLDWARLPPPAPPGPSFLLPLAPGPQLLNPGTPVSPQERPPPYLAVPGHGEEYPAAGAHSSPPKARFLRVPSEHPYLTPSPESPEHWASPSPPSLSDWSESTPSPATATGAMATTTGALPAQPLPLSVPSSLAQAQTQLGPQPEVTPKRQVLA
# [10] = small-molecule microarray binders of probe aEGFR, primary screen, biochemical, biotinylated probe, 635/667 nm fluorescence (AID 1097); details: higher = more signal;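 also: probe is a biotinylated anti-EGFR antibody binding compounds printed on slides; score combines fluorescence near 667 nm and signal to noise of each spot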
# [11] = test system: Plasmodium falciparum Sir2 (PF13_0152, Sir2A); assay: pfSir2 binders on small-molecule microarrays, primary screen, biochemical, small-molecule microarray, 635 nm fluorescence (AID 1098); details: small-molecule microarray binding, fluorescence 635 nm; higher = more signal;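 also: score merges spot fluorescence intensity with its signal-to-noise ratio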
# [12] = small-molecule microarray binders of probe aDKK1, primary screen, biochemical, biotinylated probe, 635/667 nm fluorescence (AID 1099); details: higher = more signal;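 also: score merges 667nm spot fluorescence with signal to noise across triplicate slides; reference of the scale not given here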
# [13] = small-molecule microarray binders of probe aCHRDL2, primary screen, biochemical, biotinylated probe, 635/667 nm fluorescence (AID 1100); details: higher = more signal
# [14] = splicing luciferase reporter signal modulators, primary screen, spliceosome inhibition project, cell-based, HEK293, splice +/- reporter (AID 1101); details: luminescence, 24 h, higher = more signal, called active from +8 up or from −8 down;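 also: HEK293 cells carrying a splicing-competent luciferase reporter gene; test concentration not given here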
# [15] = biological target: Fibroblast growth factor 10 (Homo sapiens) (UniProt O15520); assay: FGF10 binders on small-molecule microarrays, primary screen, biochemical, small-molecule microarray, 635 nm fluorescence (AID 1102); details: FGF10 binding, fluorescence 635 nm, higher = more signal
# Fibroblast growth factor 10 (Homo sapiens), sequence (O15520 whole entry, looked up): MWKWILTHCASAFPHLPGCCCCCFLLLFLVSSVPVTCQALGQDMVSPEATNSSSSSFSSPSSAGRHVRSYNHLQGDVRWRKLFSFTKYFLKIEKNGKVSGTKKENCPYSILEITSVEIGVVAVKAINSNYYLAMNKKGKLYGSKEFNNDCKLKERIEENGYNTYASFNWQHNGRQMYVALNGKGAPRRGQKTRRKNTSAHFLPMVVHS
# [16] = test system: glycogen synthase kinase-3 (GSK3A per assay name; protocol says GSK3B); assay: GSK3 binders on small-molecule microarrays, primary screen, biochemical, small-molecule microarray, 635 nm fluorescence, GSK3A (AID 1103); details: small-molecule microarray binding, fluorescence 635 nm; higher = more signal; also: the record names both GSK3A and GSK3B
# [17] = biological target: Epidermal growth factor receptor (Homo sapiens) (UniProt P00533); assay: EGFR binders on small-molecule microarrays, primary screen, biochemical, small-molecule microarray, 635 nm fluorescence (AID 1104); details: EGFR binding, higher = more signal;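 also: score merges 667 nm emission intensity with spot signal to noise over triplicate slides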
# Epidermal growth factor receptor (Homo sapiens), sequence (P00533 whole entry, looked up): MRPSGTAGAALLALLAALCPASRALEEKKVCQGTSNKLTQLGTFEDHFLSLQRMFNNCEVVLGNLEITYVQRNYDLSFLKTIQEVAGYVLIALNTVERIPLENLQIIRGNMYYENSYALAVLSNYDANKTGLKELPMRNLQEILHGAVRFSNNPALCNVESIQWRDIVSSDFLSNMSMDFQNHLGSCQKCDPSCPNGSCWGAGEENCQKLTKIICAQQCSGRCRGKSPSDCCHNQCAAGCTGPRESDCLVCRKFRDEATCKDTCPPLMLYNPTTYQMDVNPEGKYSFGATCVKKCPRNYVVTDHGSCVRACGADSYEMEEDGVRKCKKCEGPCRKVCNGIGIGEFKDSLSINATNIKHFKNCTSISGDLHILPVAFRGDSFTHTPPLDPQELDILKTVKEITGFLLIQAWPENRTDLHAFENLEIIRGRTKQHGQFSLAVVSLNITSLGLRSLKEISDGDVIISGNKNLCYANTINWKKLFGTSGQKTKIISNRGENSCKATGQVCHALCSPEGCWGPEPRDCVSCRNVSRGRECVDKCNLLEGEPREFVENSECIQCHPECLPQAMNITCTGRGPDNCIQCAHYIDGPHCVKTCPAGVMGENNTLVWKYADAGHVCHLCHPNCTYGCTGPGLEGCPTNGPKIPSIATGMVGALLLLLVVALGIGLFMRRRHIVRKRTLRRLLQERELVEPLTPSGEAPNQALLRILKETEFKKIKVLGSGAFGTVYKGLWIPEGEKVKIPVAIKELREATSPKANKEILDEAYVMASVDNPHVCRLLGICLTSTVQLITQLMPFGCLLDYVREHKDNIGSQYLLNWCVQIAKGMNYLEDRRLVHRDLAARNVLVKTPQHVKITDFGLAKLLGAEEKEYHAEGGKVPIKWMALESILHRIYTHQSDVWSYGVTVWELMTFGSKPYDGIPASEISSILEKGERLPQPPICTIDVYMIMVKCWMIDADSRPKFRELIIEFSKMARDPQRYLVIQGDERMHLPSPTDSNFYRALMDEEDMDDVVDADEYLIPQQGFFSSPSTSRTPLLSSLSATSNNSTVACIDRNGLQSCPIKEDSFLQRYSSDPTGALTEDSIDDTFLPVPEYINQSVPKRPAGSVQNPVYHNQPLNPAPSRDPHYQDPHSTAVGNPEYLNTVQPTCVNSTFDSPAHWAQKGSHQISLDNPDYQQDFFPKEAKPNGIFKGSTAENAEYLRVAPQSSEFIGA
# [18] = biological target: Follistatin-related protein 3 (Homo sapiens) (UniProt O95633); assay: FSTL3 binders on small-molecule microarrays, primary screen, biochemical, small-molecule microarray, 635 nm fluorescence (AID 1105); details: FSTL3 binding, higher = more signal;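 also: score merges emission near 667 nm and signal to noise per printed spot across three slides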
# Follistatin-related protein 3 (Homo sapiens), sequence (O95633 whole entry, looked up): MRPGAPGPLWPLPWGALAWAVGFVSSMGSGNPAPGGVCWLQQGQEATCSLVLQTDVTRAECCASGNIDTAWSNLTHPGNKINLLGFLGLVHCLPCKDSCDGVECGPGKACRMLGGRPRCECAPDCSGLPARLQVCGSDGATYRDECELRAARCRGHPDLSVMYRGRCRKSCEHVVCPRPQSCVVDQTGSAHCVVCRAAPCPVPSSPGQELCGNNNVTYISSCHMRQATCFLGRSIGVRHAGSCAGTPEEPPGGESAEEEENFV
# [19] = biological target: Dickkopf-related protein 1 (Homo sapiens) (UniProt O94907); assay: DKK1 binders on small-molecule microarrays, primary screen, biochemical, small-molecule microarray, 635 nm fluorescence scan (AID 1106); details: DKK1 binding, higher = more signal;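 also: score merges emission near 667 nm with signal to noise over three replicate slides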
# Dickkopf-related protein 1 (Homo sapiens), sequence (O94907 whole entry, looked up): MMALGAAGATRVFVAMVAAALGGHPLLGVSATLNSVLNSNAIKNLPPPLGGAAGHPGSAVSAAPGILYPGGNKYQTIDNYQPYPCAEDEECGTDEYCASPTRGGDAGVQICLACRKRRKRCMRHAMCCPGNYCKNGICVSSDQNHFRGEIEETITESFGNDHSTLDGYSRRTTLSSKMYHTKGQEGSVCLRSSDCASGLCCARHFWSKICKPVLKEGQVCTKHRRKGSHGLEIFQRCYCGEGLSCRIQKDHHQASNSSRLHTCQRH
# [20] = test system: Inhibin beta A chain (activin A); assay: INHBA (activin A) binders on microarrays, primary screen, biochemical, small-molecule microarray, 635 nm fluorescence scan (AID 1107); details: small-molecule microarray binding, higher = more signal;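 also: mouse activin A protein probed at 4.33 µg/mL on printed slides; score merges bound-protein fluorescence near 667 nm with spot signal-to-noise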
SMILES,composite z-score [1],z-score [2],z-score [3],z-score [4],composite z-score [5],z-score [6],composite z-score [7],composite z-score [8],composite z-score [9],composite z-score [10],composite z-score [11],composite z-score [12],composite z-score [13],z-score [14],composite z-score [15],composite z-score [16],composite z-score [17],composite z-score [18],composite z-score [19],composite z-score [20]
COC(=O)[C@@]1(Cc2ccccc2)N=C(c2ccc(OCCCO)cc2)O[C@H]1c1ccccc1N=[N+]=[N-],1.49,0.288 (inactive),-2.2 (inactive),5.8 (inactive),1.35,0.319 (inactive),0.0484,0.884,0.802,-0.0953,1.38,0.0861,0.657,-0.384 (inactive),0.883,0.887,-0.003,0.848,0.425,1.23
Cc1ccc(S[C@]2(C(=O)O)CC(=O)N(C3Cc4ccccc4C3)[C@@H]2c2ccc(CO)cc2I)cc1,0.46,-1.47 (inactive),-1.01 (inactive),1.6 (inactive),2.32,-0.263 (inactive),0.125,-1.02,-0.891,-0.132,0.787,0.425,1.05,-0.0201 (inactive),-0.345,-0.695,-1.04,-0.75,-0.649,1.11
Cc1ccc(S[C@]2(C(=O)NCC(C)C)CC(=O)N(Cc3ccccc3Cl)[C@@H]2c2ccc(CO)cc2)cc1,-0.446,-0.259 (inactive),-0.751 (inactive),-0.0993 (inactive),0.294,-0.0077 (inactive),-0.0216,-1.98,-1.5,-0.228,-0.248,0.254,0.94,0.35 (inactive),-0.756,-1.15,-1,-2.05,-1.77,-0.544
Cc1ccc(S[C@]2(C(=O)NC3CC3)CC(=O)N(Cc3ccccc3)[C@@H]2c2ccc(CO)cc2)cc1,0.0655,-0.592 (inactive),-0.852 (inactive),-0.168 (inactive),2.08,-0.445 (inactive),0.0704,-0.347,-0.462,-0.0778,0.325,0.224,0.892,-0.61 (inactive),-0.829,-0.414,-0.679,-0.217,0.539,0.194
O=C1O[C@@H](c2ccccc2)[C@@H](c2ccccc2)N2[C@@H](c3ccc(OCCO)cc3)[C@]3(C(=O)Nc4ccc(C#CC5=CCCCC5)cc43)[C@@H](C(=O)O)[C@H]12,1.5,1.73 (inactive),1.22 (inactive),-0.188 (inactive),1.96,0.112 (inactive),0.0919,0.107,0.793,0.0061,0.87,0.82,0.431,0.618 (inactive),0.43,0.661,0.257,0.636,0.581,0.784
